Results taken from PubChem BioAssay AID1159580 (chemical genetic matrix, 2015).
“And” between values parts separate entries of the source, which are not always exact repeats. Equal values may be shown once. About 2,000 (36%) of roughly 5,500 compounds were called active. Roughly 18% stayed inconclusive and do not appear here. Cut-off read from the data, not from the text of the source: active = normalized growth mostly below about 0.91 (no sharp cut-off); inconclusive = no clear call, values can overlap the other calls; inactive = mostly above about 0.92. This is one part of the list.

Test: chemical genetic growth profiling, strain panel (AID 1159580);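 note: tested at 20 µM; growth read once vehicle control cultures reached saturation at 30 °C; 1 = growth at the plate median or of vehicle wells; lower values mean less growth of the strain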
Conditions: growth OD

Measured: normalized growth

Cc1ccc(/C(=C\CN2CCCC2)c2ccccn2)cc1
inactive: S. cerevisiae deletion strains, locus YJR075W, strain HOC1, hits give low values 1.01 and 0.98 | S. cerevisiae deletion strains, locus YKL009W, strain mrt4, hits give low values 0.996 | S. cerevisiae deletion strains, locus YKL068W, hits give low values 0.999 | S. cerevisiae deletion strains, locus YKL085W, strain MDH1 (second series), hits give low values 1.01 | S. cerevisiae deletion strains, locus YKL085W, strain MDH1, hits give low values 1.01 | S. cerevisiae deletion strains, locus YKL160W, strain elf1, hits give low values 1.03 | S. cerevisiae deletion strains, locus YKL190W, strain CNB1, hits give low values 1.02 | S. cerevisiae deletion strains, locus YKR001C, strain vps1, hits give low values 0.986 | S. cerevisiae deletion strains, locus YKR026C, strain gcn3, hits give low values 1 | S. cerevisiae deletion strains, locus YKR091W, strain srl3, hits give low values 0.991 | S. cerevisiae deletion strains, locus YLL001W, strain dnm1, hits give low values 1.04 | S. cerevisiae deletion strains, locus YLL026W, hits give low values 1.04 | S. cerevisiae deletion strains, locus YLL041C, strain sdh2, hits give low values 1.01 | S. cerevisiae deletion strains, locus YLR027C, strain aat2, hits give low values 1.04 | S. cerevisiae deletion strains, locus YLR039C, strain RIC1, hits give low values 1.03 | S. cerevisiae deletion strains, locus YLR058C, strain SHM2, hits give low values 1.01 | S. cerevisiae deletion strains, locus YLR102C, strain apc9, hits give low values 0.998 | S. cerevisiae deletion strains, locus YLR113W, strain HOG1, hits give low values 1.02 | S. cerevisiae deletion strains, locus YLR221C, strain rsa3, hits give low values 0.977 | S. cerevisiae deletion strains, locus YLR258W, strain gsy2, hits give low values 0.986 | S. cerevisiae deletion strains, locus YLR262C, strain YPT6 (second series), hits give low values 1.02 | S. cerevisiae deletion strains, locus YLR262C, strain YPT6, hits give low values 1.01 | S. cerevisiae deletion strains, locus YLR268W, strain sec22, hits give low values 0.999 | S. cerevisiae deletion strains, locus YLR320W, strain mms22, hits give low values 0.973 | S. cerevisiae deletion strains, locus YLR330W, strain CHS5, hits give low values 1.01 | S. cerevisiae deletion strains, locus YLR342W, strain FKS1 (second series), hits give low values 0.997 | S. cerevisiae deletion strains, locus YLR342W, strain FKS1, hits give low values 1.02 | S. cerevisiae deletion strains, locus YLR357W, strain rsc2, hits give low values 0.992 | S. cerevisiae deletion strains, locus YLR370C, strain arc18, hits give low values 1.01 | S. cerevisiae deletion strains, locus YLR371W, strain rom2, hits give low values 1.01 | S. cerevisiae deletion strains, locus YLR384C, strain iki3, hits give low values 1 | S. cerevisiae deletion strains, locus YLR418C, strain cdc73, hits give low values 0.991 | S. cerevisiae deletion strains, locus YML016C, strain PPZ1, hits give low values 1 | S. cerevisiae deletion strains, locus YML032C, strain rad52, hits give low values 1 | S. cerevisiae deletion strains, locus YML120C, strain ndi1, hits give low values 1.05 | S. cerevisiae deletion strains, locus YML124C, strain tub3, hits give low values 0.995 | S. cerevisiae deletion strains, locus YMR058W, strain fet3, hits give low values 1.02 | S. cerevisiae deletion strains, locus YMR078C, strain ctf18, hits give low values 0.997 | S. cerevisiae deletion strains, locus YMR125W, strain sto1, hits give low values 1.02 | S. cerevisiae deletion strains, locus YMR129W, hits give low values 1.01 | S. cerevisiae deletion strains, locus YMR205C, strain PFK2, hits give low values 1.02 | S. cerevisiae deletion strains, locus YMR223W, strain ubp8, hits give low values 0.998 | S. cerevisiae deletion strains, locus YMR231W, strain pep5, hits give low values 0.999 | S. cerevisiae deletion strains, locus YMR263W, strain SAP30, hits give low values 1.01 and 0.981 | S. cerevisiae deletion strains, locus YMR307W, strain GAS1, hits give low values 0.983 and 0.987 | S. cerevisiae deletion strains, locus YNL067W, strain RPL9B, hits give low values 1 | S. cerevisiae deletion strains, locus YNL071W, strain lat1, hits give low values 0.986 | S. cerevisiae deletion strains, locus YNL128W, strain TEP1, hits give low values 1.02 | S. cerevisiae deletion strains, locus YNL153C, strain GIM3, hits give low values 1.01 | S. cerevisiae deletion strains, locus YNL175C, strain NOP13, hits give low values 0.996 | S. cerevisiae deletion strains, locus YNL183C, strain NPR1, hits give low values 0.952 | S. cerevisiae deletion strains, locus YNL197C, strain WHI3, hits give low values 1.01 | S. cerevisiae deletion strains, locus YNL209W, strain ssb2, hits give low values 0.996 | S. cerevisiae deletion strains, locus YNL224C, strain SQS1, hits give low values 0.989 | S. cerevisiae deletion strains, locus YNL233W, strain BNI4, hits give low values 1.01 | S. cerevisiae deletion strains, locus YNL248C, strain rpa49, hits give low values 0.992 | S. cerevisiae deletion strains, locus YNL250W, strain rad50, hits give low values 1 | S. cerevisiae deletion strains, locus YNL271C, strain bni1, hits give low values 0.986 | S. cerevisiae deletion strains, locus YNL298W, strain CLA4, hits give low values 1 | S. cerevisiae deletion strains, locus YNL307C, strain MCK1, hits give low values 1.01 | S. cerevisiae deletion strains, locus YNL322C, strain KRE1 (second series), hits give low values 1.01 | S. cerevisiae deletion strains, locus YNL322C, strain KRE1, hits give low values 1.01 | S. cerevisiae deletion strains, locus YNR049C, strain mso1, hits give low values 1.01 | S. cerevisiae deletion strains, locus YNR052C, strain pop2, hits give low values 1 | S. cerevisiae deletion strains, locus YOL006C, strain TOP1, hits give low values 1 | S. cerevisiae deletion strains, locus YOL012C, strain htz1 1.12 | S. cerevisiae deletion strains, locus YOL147C, strain pex11, hits give low values 0.992 | S. cerevisiae deletion strains, locus YOR001W, strain rrp6, hits give low values 1.02 | S. cerevisiae deletion strains, locus YOR061W, strain CKA2, hits give low values 1.01 | S. cerevisiae deletion strains, locus YOR069W, strain VPS5, hits give low values 1.01 | S. cerevisiae deletion strains, locus YOR070C, strain gyp1, hits give low values 0.992 | S. cerevisiae deletion strains, locus YOR080W, strain dia2, hits give low values 1.02 | S. cerevisiae deletion strains, locus YOR083W, strain WHI5 (second series), hits give low values 0.985 | S. cerevisiae deletion strains, locus YOR083W, strain WHI5, hits give low values 1 | S. cerevisiae deletion strains, locus YOR106W, strain vam3, hits give low values 1.05 | S. cerevisiae deletion strains, locus YOR136W, strain idh2, hits give low values 1 | S. cerevisiae deletion strains, locus YOR144C, strain elg1, hits give low values 0.995 | S. cerevisiae deletion strains, locus YOR184W, strain ser1, hits give low values 1 | S. cerevisiae deletion strains, locus YOR231W, strain MKK1, hits give low values 0.984 | S. cerevisiae deletion strains, locus YOR265W, strain rbl2, hits give low values 1.01 | S. cerevisiae deletion strains, locus YOR270C, strain vph1, hits give low values 0.985 | S. cerevisiae deletion strains, locus YOR290C, strain snf2, hits give low values 0.96 | S. cerevisiae deletion strains, locus YOR316C, strain cot1, hits give low values 1 | S. cerevisiae deletion strains, locus YPL051W, strain arl3, hits give low values 1.02 | S. cerevisiae deletion strains, locus YPL055C, strain LGE1, hits give low values 1.02 | S. cerevisiae deletion strains, locus YPL078C, strain atp4, hits give low values 1.06 | S. cerevisiae deletion strains, locus YPL106C, strain sse1, hits give low values 0.987 | S. cerevisiae deletion strains, locus YPL240C, strain hsp82, hits give low values 1.04 | S. cerevisiae deletion strains, locus YPL241C, strain CIN2, hits give low values 1 and 0.988 | S. cerevisiae deletion strains, locus YPL256C, strain CLN2, hits give low values 1 | S. cerevisiae deletion strains, locus YPR119W, strain clb2, hits give low values 1 | S. cerevisiae deletion strains, locus YPR141C, strain kar3, hits give low values 0.998 | S. cerevisiae deletion strains, locus YPR163C, strain tif3, hits give low values 0.994 | S. cerevisiae deletion strains, locus YPR167C, strain met16, hits give low values 1 | S. cerevisiae deletion strains, strain wtn01, hits give low values 0.999 | S. cerevisiae strains, strain wild type, hits give low values 1.01
